Exocytosis inh – LAMP-1 surface exposure blockers, TALL-104 cells – cell-based, flow cytometry, MLPCN library, primary screen. TALL-104 LAMP-1 surface exposure; cells stimulated with thapsigargin and PMA. inhibition, % at 10 µM. 0.66% of 360,000 active. AID 651702, 2012;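 active = inhibition above about 55%, limit read from the data; inconclusive = no clear call, values can overlap the other calls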
Myeloid diff MLP – induction of myeloid progenitor differentiation, primary screen, cell-based, flow cytometry, MLPCN library. ER-HoxA9 myeloid progenitors, lysozyme-GFP differentiation. calls only at 10 µM. 1% of 360,000 active;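 active = normalized GFP-positive differentiation at or above the plate's own cutoff, the solvent-only control mean plus 3 SD; inconclusive = no clear call, values can overlap the other calls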;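 also: cells exposed to compound for four days before flow analysis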
NPR1 activator – GC-A stimulated cGMP production enhancers – HEK293 GC-A cells, cGMP TR-FRET, EC30 ANP, primary screen; Atrial natriuretic peptide receptor 1 (Homo sapiens), P16066; 0% at EC30 ANP, 100% saturating ANP; activation, % at 10 µM; 0.14% of 370,000 active; AID 1671463, 2021; in the data active = activation above about 40%
NPR2 activator – human GC-B receptor activators, primary screen, HEK293 GC-B cells, cGMP TR-FRET, EC30 CNP | Atrial natriuretic peptide receptor 2 (Homo sapiens), P20594 | 0% at EC30 CNP, 100% saturating CNP | activation, % at 10 µM | 0.11% of 370,000 active;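 active = activation at 10 µM reaching about 35% in either raw or pattern-adjusted values, limit read from the data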
Exocytosis CP01 – inhibitors of lytic granule exocytosis, confirmation, TALL-104 cells, flow cytometry, Cherry Pick01; shares compounds with Exocytosis inh; LAMP-1 externalization; stimulated with PMA plus thapsigargin; inhibition, % at 10 µM; 11% of 1,500 active; AID 651954, 2012; in the data active = inhibition above about 60%
Each line names hits and unclear results; the compound was inactive in the other large screens (follow-up assays come after a bar, where shown); ! = a repeat was not active. A selection: hits, their analogues and other compounds. The true share with any hit is near 1.8%.

CC(=O)Oc1ccc(N(C(C)=O)S(=O)(=O)c2ccc(Cl)cc2)c2ccccc12	none
COC(C[C@H](O)[C@@H](C)[C@@H](O)COCc1ccccc1)OC	none
O=C(Nc1ccc2nc(-c3cccs3)c(-c3cccs3)nc2c1)NC1CC1	Exocytosis inh 99 | Exocytosis CP01 103
COc1cccc(OC)c1C(=O)Oc1ccc2c(c1)O/C(=C\c1ccncc1)C2=O	Exocytosis inh 60 | Exocytosis CP01 inactive
CCC1Oc2ccc(C)cc2N(CC(=O)N(Cc2ccc(C)o2)C2CCCC2)C1=O (stereo not given)	Exocytosis inh 66 | Exocytosis CP01 inactive
CCOc1ccc(-c2cc(C(=O)NCCCn3ccnc3)c3cc(Br)ccc3n2)cc1	Exocytosis inh 79 | Exocytosis CP01 80
O=C(Nc1ccc(Cc2ccncc2)cc1)c1cccc([N+](=O)[O-])c1	none
CCOC(=O)[C@]12CCCC=C1N(Cc1ccco1)C(=O)[C@H](CC(=O)N1CCOCC1)C2	none
O=C(/C=C/Sc1ccc(C(F)(F)F)cn1)c1ccccc1	Exocytosis inh 64 | Exocytosis CP01 inactive
CCOC(=O)C(C(=O)OCC)C(C(=O)OCC)N1CCOCC1 (stereo not given)	Exocytosis inh 88, Myeloid diff MLP inconclusive | Exocytosis CP01 inactive
CCC(C)(O)C(=O)N[C@H]1CCCN1C(=O)/C=C/c1ccccc1 (stereo not given in full)	Exocytosis inh 59 | Exocytosis CP01 inactive
CCOc1ccc(-n2c(SCC(=O)Nc3ccc(S(=O)(=O)Nc4cc(C)nc(C)n4)cc3)nnc2-c2cccc(C)c2)cc1	none (no result: Exocytosis inh, Myeloid diff MLP)
COc1ccccc1Cc1c(-c2ccco2)nc2c3ccccc3ccn12	Exocytosis inh 76 | Exocytosis CP01 inactive
CC(C)C[C@H]1CN(CCCC[C@H]2CNC(=O)C(=O)N2CCC2CCCCC2)C(=O)C(=O)N1CC1CCCCC1	none
C[C@@H]1CNC(=O)c2c(C(=O)N[C@@H](Cc3c[nH]c4ccccc34)C(=O)OC(C)(C)C)ncn21	none
O=c1oc2ccccc2nc1/C=C(\O)c1ccccc1	none
COC(=O)Nc1ccc(S(=O)(=O)NC2CCS(=O)(=O)C2)cc1 (stereo not given)	Exocytosis inh 64 | Exocytosis CP01 inactive
CCn1c2ccccc2c2cc(NC(=O)c3ccc(=O)oc3)ccc21	Exocytosis inh 78 | Exocytosis CP01 inactive
CCSc1nc2c(c(=O)[nH]c(=O)n2C)n1CC(O)COc1ccccc1 (stereo not given)	Exocytosis inh 87 | Exocytosis CP01 inactive
O=C(O)c1cccc(NC(=O)c2cccc(S(=O)(=O)N3CCCCC3)c2)c1	none
CN(C)CCC(=O)N1c2ccccc2Sc2ccc(C(F)(F)F)cc21	Exocytosis inh 67 | Exocytosis CP01 inactive
CN1/C(=C\C(=S)NC(=O)c2ccc([N+](=O)[O-])cc2)C(C)(C)c2ccccc21	none
FC(F)(F)c1cc(CCN2C(=S)NC[C@@H]2CC2CCCCC2)cc(C(F)(F)F)c1	Exocytosis inh 86 | Exocytosis CP01 inactive
CCCC(=O)OC12CCCN(C1)/C(=C/c1cccc(Cl)c1)C2 (stereo not given)	none (no result: Exocytosis inh, Myeloid diff MLP)
Cc1cccc(/C=C/c2nc3ccccc3c(=O)[nH]2)c1	none (no result: Myeloid diff MLP)
C[C@H]1[C@H](N)CC[C@@]23CCCN2C(=O)CCC[C@@H]13	none (no result: Exocytosis inh, Myeloid diff MLP)
CCOc1ccccc1N(C(=O)c1snc(C(N)=O)c1N)C(CC)C(=O)NC1CCCC1 (stereo not given)	Exocytosis inh 60 | Exocytosis CP01 inactive
CCn1cc(C(=O)N2CCN(Cc3ccc(C)cc3)CC2)c(=O)c2ccc(C)nc21	none (no result: Exocytosis inh, Myeloid diff MLP)
Cc1cccc(Cn2cc(COC(=O)NCC(C)C)nn2)c1	none (no result: Exocytosis inh, Myeloid diff MLP)
CCOC(=O)C(C)CC(C)C(=O)N1CCOCCOCCN(C(=O)C(C)CC(C)C(=O)OCC)CCOCC1 (stereo not given)	none
Cc1ccc(NC(=O)C(CC(C)C)NC(N)=O)cc1 (stereo not given)	none
Fc1cccc(NC(=S)N2CCc3ccccc32)c1	Exocytosis inh 64 | Exocytosis CP01 inactive
Cc1cccc2c1-c1sc(C(=O)NCCCN3CCC(C)CC3)cc1CO2	Exocytosis inh 79, Myeloid diff MLP inconclusive | Exocytosis CP01 inactive
CC(NC(=O)c1cccc(S(=O)(=O)N2CCc3ccccc32)c1)c1ccco1 (stereo not given)	none
CCOc1ccc(-c2cc(C(=O)NCCCn3ccnc3)c3ccccc3n2)cc1	none
COc1cc2c(cc1OC)C(c1ccc(-c3ccc(Cl)c(Cl)c3)o1)=NCC2	Exocytosis inh 94 | Exocytosis CP01 91
CN(Cc1ccccc1)C(=O)OCc1cn(Cc2cccc(F)c2F)nn1	none (no result: Exocytosis inh, Myeloid diff MLP)
CC1=C2NC(N)=[N+](CC3CC3)C(Cc3ccccc3)[C@@H]2n2c(=O)n(-c3ccccc3)c(=O)n2C1 (stereo not given in full)	none (no result: Exocytosis inh, Myeloid diff MLP)
COc1ccc(-c2cc(-c3ccccc3)c(C#N)c(S(C)=O)n2)cc1 (stereo not given)	Exocytosis inh 64, Myeloid diff MLP inconclusive | Exocytosis CP01 inactive
CCOC(=O)C1(Cc2cccc(Cl)c2)CCCN(C(=O)c2cc(C)on2)C1 (stereo not given)	none
CC1CCN(C(=O)Cn2nnc(-c3ccccc3)n2)CC1	Exocytosis inh 58 | Exocytosis CP01 inactive
Cc1ccc(/C=C2\SC(=O)N(CCNC(=O)C3CSC4(C)CCC(=O)N34)C2=O)cc1 (stereo not given)	none
OCCN1CCN(CC(O)COc2ccc(C34CC5CC(CC(C5)C3)C4)cc2)CC1 (stereo not given)	Exocytosis inh 72, Myeloid diff MLP active | Exocytosis CP01 79
COCCNC(=S)N(CCc1c(C)[nH]c2ccc(C)cc12)Cc1ccco1	none
COc1cccc(NC(=O)Nc2nc(-c3ccc(OC)c(OC)c3)cs2)c1	Exocytosis inh 78 | Exocytosis CP01 87
CN(C)c1ccc(C(C(=O)NCC2CCCO2)N(C(=O)c2snc(C(N)=O)c2N)c2ccc3c(c2)OCO3)cc1 (stereo not given)	Exocytosis inh 72 | Exocytosis CP01 inactive
COc1ccc(OC)c(-c2csc(NC(=O)Cc3ccccc3)n2)c1	Exocytosis inh 59 | Exocytosis CP01 inactive
COc1ccc([C@H]2C[C@@H](O)[C@H](n3cc(COC(=O)c4ccccc4)nn3)CN2CC2CCCCC2)cc1	none
CN1OC[C@@H]2CN3C(=NCCc4ccccc4)Sc4ccccc4[C@@H]3C[C@@H]21	none (no result: Exocytosis inh, Myeloid diff MLP)
Cc1cccc(S(=O)(=O)N[C@@H]2CC[C@@H](CCNS(=O)(=O)c3ccccc3F)O[C@@H]2CO)c1	none
C=CCN(CC#Cc1cccnc1)Cc1ccc(OC)cc1OC	none (no result: Exocytosis inh, Myeloid diff MLP)
NC(=Nc1nc(-c2ccccn2)cc2ccccc12)c1ccccn1	Myeloid diff MLP inconclusive
CCOc1ccc(NC(=O)COC(=O)CCN2C(=O)C3CC=CCC3C2=O)cc1OCC (stereo not given)	none
CCCCNC(=O)c1cc2c(-c3ccc(Cl)cc3)nn(C)c2s1	none
Cc1[nH]c2ccccc2c1/C=C/c1nc2ccccc2c(=O)[nH]1	Exocytosis inh 58 | Exocytosis CP01 inactive

Bioassay records as filed in PubChem.
